Our source for the normalized absorbance values is PubChem BioAssay AID493162 (ICCB-Longwood Screening Facility, Harvard Medical School, 2011).

The campaign covered roughly 46,000 compounds. About 430 (0.93%) were called active. The full list was thinned out, with actives kept by preference. A number with no mark means an inactive call. No stated cut-off is given here; in the data, active means normalized absorbance mostly below about 85% (no sharp cut-off); inactive means mostly above about 86%.

The experiment has as its system Vaccinia virus DNA polymerase (E9) processive complex. The experiment in a line: vaccinia E9 polymerase processive synthesis inhibitors, primary screen, biochemical, absorbance (AID 493162). As to conditions: in vitro processive DNA synthesis, absorbance read-out; stronger effect = lower value; concentration not given here.
With `CN(C)c1nc(NCc2ccccc2)nc(Nc2ccc(OC(F)(F)F)cc2)n1`, the normalized absorbance is 100%.

Regarding `Cc1cc(C)c(S(=O)(=O)N2CCOCC2)cc1C`, the normalized absorbance is 105%.

With `CS(=O)(=O)N1CCN=C1SCc1cccnc1`, the normalized absorbance is 66.5% (active).

Consider `O=C1NC(=Nc2ccc(O)cc2)S/C1=C\c1ccc(Cl)cc1Cl`, for which the normalized absorbance is 100%.

Take `Nc1ncnc2c1ncn2CCNCc1ccccc1`: the normalized absorbance was 103%.

Regarding `COc1ccc(C2=NS(=O)(=O)N(C)C(C(=O)N(C)Cc3ccccc3)=C2)cc1`, the normalized absorbance was 86.6%.

For the molecule `Cc1ccc2nc(C)c3c(c2c1)N(c1ccccc1)CC3`, the normalized absorbance was 61.5% (active).

Take `CCn1c(CNC(C)=O)nc2ccccc21`: the normalized absorbance is 101%.

Regarding `Cc1ccc(S(=O)(=O)N2CCCC(n3cccc3)C2)cc1` (stereo unspecified), the normalized absorbance is 117%.

Consider `Cc1ccc(NCC(O)c2ccc(Cl)cc2)cc1` (stereo unspecified), for which the normalized absorbance is 102%.

`O=c1c2ccccc2c(-c2ccccc2)nn1Cc1ccccc1`: the normalized absorbance is 99.7%.

Regarding `CCCCN1N=C(C)CC1=O`, the normalized absorbance is 99.9%.

Regarding `N#CCCn1c(=S)n(CCC#N)c2ccccc21`, the normalized absorbance was 106%.

With `CCC(=O)Oc1ccc(Br)cc1/C=C1\Sc2ccccc2C1=O`, the normalized absorbance is 99.9%.

Consider `O=C1/C(=C/c2ccc(N3CCOCC3)cc2)CCc2ccccc21`, for which the normalized absorbance is 100%.

`CCOc1ccc(S(=O)(=O)N2CCC(C)CC2)cc1`: the normalized absorbance is 99%.

`O=C(Nc1ccc(-c2nc3ccccc3o2)cc1)c1ccc(Oc2ccccc2)cc1`: the normalized absorbance was 100%.

Take `CCCNS(=O)(=O)c1ccc2c(c1)oc(=O)n2CC(=O)OCC`: the normalized absorbance is 99.1%.

For `COC(=O)Nc1cn(Cc2ccccn2)c(=O)c2ccccc12`, the normalized absorbance is 112%.

As for `O=c1c(/C=N\O)coc2ccc(F)cc12`, the normalized absorbance was 79.3%.

In the case of `O=C(O)CCc1nnc2ccc(N3CCCC3)nn12`, the normalized absorbance is 103%.

Regarding `CC(=O)Nc1ccc2c(c1)CN(C1CCCCC1)CO2`, the normalized absorbance was 89%.

Turning to `COc1ccc2nc(C(=O)N3CCN(C)CC3)sc2c1`, the normalized absorbance was 85.1%.

Consider `CCN(CC)c1ccc(N=Cc2cccs2)cc1`, for which the normalized absorbance was 99.2%.

Regarding `CCOC(=O)c1cc2ccccc2nc1C`, the normalized absorbance is 99.8%.

With `CCN1CCN(CCNC(=O)c2ccc3c(c2)NC(=O)/C(=C\c2cccc(Cl)c2)S3)CC1`, the normalized absorbance is 79.8%.

On to `COc1ccc2c(C)cc(-n3nc(C)cc3C)nc2c1`, for which the normalized absorbance was 99%.

For `Cc1ccccc1NC1=NC2(CCCCC2)N=C(N)N1`, the normalized absorbance is 100%.

`Cc1ccc(Nc2c(-c3c[nH]c4ccccc34)nc3c[n+](CC(N)=O)ccn23)cc1`: the normalized absorbance was 95.2%.

For `O=c1[nH]c(=S)[nH]cc1S(=O)(=O)c1ccc(F)cc1`, the normalized absorbance is 99.5%.

With `O=c1c2cccc3c2c(nn1CN1CCCCC1)-c1ccccc1-3`, the normalized absorbance is 76% (active).
